Compounds without any hit were thinned out: in the full panel of roughly 83,000, 20% have a hit.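 Each cell line was grown in a 96-well plate and treated with one concentration of compound for 48 hours. Values below 10 were considered active.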 Values without a mark were called inactive. The source made the active and inactive calls.

Consider eight molecules from PubChem BioAssay (NCI).

Test systems include NCI-H23 lung; NCI-H226 lung; NCI-H322M lung; HOP-62 NSCLC; NCI-H460 lung; HOP-92 NSCLC; NCI-H522 lung; A549/ATCC NSCLC; 786-0 renal; DU-145 prostate; K-562 leukemia; MALME-3M melanoma; RXF 393 renal; SF-268 CNS; SF-295 CNS; SF-539 CNS; UACC-257 melanoma; M14 melanoma; MDA-MB-231 breast; COLO 205 colon.
Common to all, as to assay: NCI-60 one-dose screen, 48 h (100 = growth as untreated, 0 = no growth, -100 = all killed)
Holding throughout (settings): 10 µM unless noted

`COc1ccccc1C(OC(C)=O)OC(C)=O`: the growth in the experiment with NCI-H23 lung was 98.7%; in the experiment on NCI-H226 lung, 94%; in the experiment with NCI-H322M lung, 97.5%; in the experiment with HOP-62 NSCLC it was 104%; in the experiment with NCI-H460 lung it was 107%; with HOP-92 NSCLC, 115%. The growth in the experiment with NCI-H522 lung is 78%; with A549/ATCC NSCLC, 79.5%; with 786-0 renal, 97.7%; with DU-145 prostate, 109%; in the experiment on K-562 leukemia it was 95.6%; with MALME-3M melanoma, 108%. For the same molecule, the growth in the experiment on RXF 393 renal was 111%; in the experiment with SF-268 CNS, 98.8%; with SF-295 CNS it was 96.6%; in the experiment with SF-539 CNS, 101%; with UACC-257 melanoma, 87.5%; in the experiment with M14 melanoma, 98.3%.

As for `CCOc1ccc(-n2c(-c3cc(OC)c(OC)c(OC)c3)nnc2-c2ccc(OC)cc2N)cc1`, the growth in the experiment on NCI-H23 lung was 76.4%; in the experiment on NCI-H226 lung, 80.1%; with NCI-H322M lung, 81.3%; in the experiment on HOP-62 NSCLC, 78.3%; in the experiment with NCI-H460 lung it was 42.3%; in the experiment with HOP-92 NSCLC, 73.1%. Further, the growth is 52.6% in the experiment on NCI-H522 lung; 54.9% with A549/ATCC NSCLC; 89.5% in the experiment with 786-0 renal; 57.6% with DU-145 prostate; 70.3% in the experiment with K-562 leukemia; 79.7% in the experiment on MALME-3M melanoma. Besides, the growth with MDA-MB-231 breast was 82.7%; in the experiment with RXF 393 renal it was 51.9%; in the experiment with SF-268 CNS, 86.9%; in the experiment with SF-295 CNS, 84.8%; with SF-539 CNS it was 77.6%; with UACC-257 melanoma, 57.2%. Also, in the experiment on M14 melanoma, the growth was 68.1%.

For `COc1ccccc1P(c1ccccc1OC)c1ccccc1OC`, the growth in the experiment with NCI-H23 lung is 250%; with NCI-H226 lung, 105%; with NCI-H322M lung, 87.5%; in the experiment with HOP-62 NSCLC, 113%; in the experiment with NCI-H460 lung, 94.8%; in the experiment on HOP-92 NSCLC it was 70%. The growth with NCI-H522 lung was 92.4%; in the experiment on A549/ATCC NSCLC, 82.2%; in the experiment with 786-0 renal it was 106%; in the experiment on DU-145 prostate, 109%; in the experiment on K-562 leukemia it was 107%; in the experiment with MALME-3M melanoma it was 104%. The growth in the experiment with MDA-MB-231 breast is 101%; in the experiment with RXF 393 renal, 102%; in the experiment on SF-268 CNS, 109%; in the experiment with SF-295 CNS, 97.3%; with SF-539 CNS it was 101%; in the experiment with UACC-257 melanoma it was 78.1%. In the experiment with M14 melanoma, the growth is 101%.

For the molecule `O=C(Cn1c2ccccc2c2ccncc21)N/N=C/c1cc(O)c(O)c(O)c1`, the growth was 103% in the experiment with NCI-H23 lung; 105% in the experiment on NCI-H226 lung; 108% in the experiment with NCI-H322M lung; 104% with HOP-62 NSCLC; 101% with NCI-H460 lung; 111% in the experiment with HOP-92 NSCLC. For the same molecule, the growth was 84.5% in the experiment with NCI-H522 lung; 101% with A549/ATCC NSCLC; 105% in the experiment with 786-0 renal; 110% in the experiment with COLO 205 colon; 104% in the experiment with DU-145 prostate; 112% with MALME-3M melanoma. For the same molecule, the growth is 101% in the experiment on MDA-MB-231 breast; 97.7% in the experiment on RXF 393 renal; 98.1% with SF-268 CNS; 110% in the experiment with SF-295 CNS; 93.1% in the experiment on SF-539 CNS; 98.8% in the experiment on UACC-257 melanoma. For the same molecule, in the experiment with M14 melanoma, the growth is 110%.

Take `COC(=O)c1oc2c(C(C)=O)c(OCCN3CCCCC3)ccc2c1C`: the growth is 97.9% with NCI-H23 lung; 118% in the experiment on NCI-H226 lung; 84.9% with NCI-H322M lung; 125% with HOP-62 NSCLC; 131% in the experiment on NCI-H460 lung; 60.4% in the experiment on HOP-92 NSCLC. The growth with NCI-H522 lung is 79.6%; with A549/ATCC NSCLC, 123%; in the experiment with 786-0 renal it was 52.9%; in the experiment on DU-145 prostate it was 117%; in the experiment on K-562 leukemia, 89.4%; in the experiment with MALME-3M melanoma, 40.9%. Also, the growth in the experiment with MDA-MB-231 breast was 87.2%; with RXF 393 renal, 124%; in the experiment on SF-268 CNS, 95.4%; with SF-295 CNS, 99.4%; with SF-539 CNS it was 116%; in the experiment on UACC-257 melanoma, 112%. Further, the growth in the experiment on M14 melanoma was 111%.

As for `CCN(CC)CCNCC(O)Cc1ccc(OC)cc1` (stereo not given), the growth with NCI-H23 lung is 103%; with NCI-H226 lung, 90.5%; with NCI-H322M lung it was 91.4%; in the experiment on HOP-62 NSCLC, 102%; in the experiment on NCI-H460 lung, 107%; in the experiment with HOP-92 NSCLC, 81.4%. Further, the growth in the experiment on NCI-H522 lung was 66.1%; in the experiment with A549/ATCC NSCLC, 96%; in the experiment with 786-0 renal it was 98.5%; in the experiment with DU-145 prostate, 110%; in the experiment on K-562 leukemia, 105%; in the experiment with MALME-3M melanoma, 113%. The growth is 105% with MDA-MB-231 breast; 103% with RXF 393 renal; 107% with SF-268 CNS; 104% in the experiment with SF-295 CNS; 106% with SF-539 CNS; 86.1% with UACC-257 melanoma.

For `N#CC1=C(N)Oc2c(ccc3ccccc23)C1c1cc(=O)oc2ccc(Cl)cc12` (stereo not given), the growth in the experiment with NCI-H23 lung is 32.9%; with NCI-H226 lung it was 98.3%; with NCI-H322M lung, 44.2%; in the experiment on HOP-62 NSCLC it was 33.3%; in the experiment with NCI-H460 lung it was 8.96% (active); in the experiment with HOP-92 NSCLC it was 87.5%. The growth is 5.22% (active) with NCI-H522 lung; 26.6% in the experiment on A549/ATCC NSCLC; 29.4% in the experiment with 786-0 renal; -16.4% (active) in the experiment on COLO 205 colon; 19.4% in the experiment on DU-145 prostate; 77.8% in the experiment on MALME-3M melanoma. For the same molecule, the growth is 50% in the experiment on MDA-MB-231 breast; 7.4% (active) with RXF 393 renal; 56.1% in the experiment on SF-268 CNS; 14.1% with SF-295 CNS; 3.16% (active) in the experiment with SF-539 CNS; 73.5% with UACC-257 melanoma. In addition, in the experiment on M14 melanoma, the growth is 3.47% (active).

Take `O=C(O)c1ccccc1C(=O)c1ccc(I)cc1`: the growth was 102% in the experiment on NCI-H23 lung; 101% in the experiment with NCI-H226 lung; 104% in the experiment with NCI-H322M lung; 88.7% with HOP-62 NSCLC; 78.3% in the experiment on HOP-92 NSCLC; 75.5% in the experiment with NCI-H522 lung. Also, the growth with A549/ATCC NSCLC is 98.4%; in the experiment on 786-0 renal, 99%; with COLO 205 colon, 103%; in the experiment with DU-145 prostate, 109%; with K-562 leukemia, 104%; in the experiment with MALME-3M melanoma, 98.3%. Besides, the growth was 110% with MDA-MB-231 breast; 108% in the experiment with RXF 393 renal; 106% in the experiment with SF-268 CNS; 102% in the experiment with SF-295 CNS; 98.9% in the experiment on SF-539 CNS; 117% in the experiment on UACC-257 melanoma. Besides, the growth in the experiment with M14 melanoma was 98.2%.
